Where “and” joins values, the source holds several entries; their conditions need not be identical. Equal values may be shown once.
molecular target: Calmodulin-1 (Homo sapiens) (UniProt P0DP23); assay: CALM1 binders on microarrays, EGTA buffer, profiling panel, biochemical, small-molecule microarray, Cy5-labelled CALM1 (AID 1111); details: Cy5-CALM1 binding fluorescence, higher = more signal;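 further: labelled calmodulin applied in Tris saline Tween buffer holding calcium plus EGTA and DTT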

SMILES | composite z-score
C[N+](C)(C)CCCCNC(=O)[C@H]1C[C@H]2C(=O)N[C@@H](CCCC[N+](C)(C)C)C(=O)N2[C@H]1c1ccc(O)cc1 | -0.0061 and -1.63
CO[C@@H]1COC(=O)[C@H](Cc2ccccc2)NC(=O)CC=C[C@@H](C)[C@H](OC)COC(=O)[C@@H](C)NC(=O)CC=C[C@H]1C | -0.913 and -0.79
CCOC(=O)c1ccc(NC(=O)O[C@H]2[C@H](OC(=O)Nc3ccccc3)[C@H](OC(=O)Nc3ccccc3)[C@@H](OC)O[C@@H]2CO)cc1 | 2 and 2.1
CC(C)OC(=O)C=C1C[C@@H](c2ccccc2)O[C@@H](c2ccccc2)O1 | 0.056 and 1.23
C=CCN(C(=O)C1N(CCOCCO)C(=O)C2C(C(=O)O)C3C=CC21O3)c1ccc(OC)cc1 (centres undefined) | -0.315 and -1.35
CCCC[C@@H]1CN2[C@H](c3ccc(Br)cc3)[C@@H](C)CC[C@H]2C(=O)O1 | -0.254 and -0.255
COC(=O)[C@@]1(Cc2ccc(OC)cc2)[C@H]2c3cc(C(=O)N(C)C)n(Cc4ccc(O)c(OC)c4)c3C[C@H]2CN1C(=O)c1ccccc1 | 2.32 and 1.21
CCOC(=O)NN=C1C[C@@H](O)[C@@H](O)[C@@H]2[C@@H]3C(=O)N(Cc4ccc5c(c4)OCO5)C(=O)[C@@H]3CC[C@@H]12 | 0.257
C=CCN(CCCC)C(=O)C(c1cccs1)N(CCOCCO)C(=O)/C=C\C(=O)O (centres undefined) | -0.501 and -0.702
C=CCN(CCCCC)C(=O)C(c1cccs1)N(C(=O)/C=C\C(=O)O)c1c(Cl)cccc1CO (centres undefined) | -0.332 and -1.06
CC(CO)N1C(=O)[C@@H]2C3C(=O)OCCC=C[C@H]3OC23C=CCN(c2ccc4ccccc4c2)C(=O)[C@@H]13 (some centres undefined) | -0.482 and -1.21
C=C[C@@H](C)[C@@H](O)c1ccc(O)c2ccccc12 | -0.878 and -0.992
C=CCN(C(=O)C1N(CCCCCCO)C(=O)C2C(C(=O)O)C3C=CC21O3)c1ccc(OC)cc1 (centres undefined) | -0.0411 and -1.13
CC[C@@H]1C(Sc2ccccc2)C(C(=O)O)[C@H](c2ccc(C)cc2)N1S(=O)(=O)c1ccc(C)cc1 (some centres undefined) | 1.98 and 1.65
CC(C)=NO[C@@H](C)c1cc(-c2c(C)cc(C)cc2C)no1 | -0.35
C[N+](C)(C)CCCCCCNC(=O)[C@H]1C[C@H]2C(=O)N[C@@H](CCCC[N+](C)(C)C)C(=O)N2[C@H]1c1ccc(O)cc1 | -0.616 and -0.416
C=CCN(C(=O)C(c1cccs1)N(C(=O)/C=C\C(=O)O)c1ccc(CCO)cc1)C(C)(C)C (centres undefined) | 0.295 and 0.0738
C=C[C@@H](OC)[C@H](O)c1ccc(OC)c(O)c1 | -1.19 and -1.42
C#CCCCON=C1C[C@@H](O)[C@@H](O)[C@@H]2[C@@H]3C(=O)N(C4CCCCC4)C(=O)[C@@H]3CC[C@H]12 | 0.974
CC(C)N1CC=CC23O[C@@H]4C=CCCOC(=O)C4[C@H]2C(=O)N(C(C)CO)[C@@H]3C1=O (some centres undefined) | -0.302 and -0.271

SMILES | composite z-score
CCOC(=O)[C@@H]1CC=C2CC1C(=O)N1CCC[C@@H]1[C@H]2O[Si](C)(C)C(C)(C)C (some centres undefined) | -1.9 and -1.57
C=CCN(CCCC)C(=O)C(c1cccs1)N(C(=O)/C=C\C(=O)O)c1ccc(CCO)cc1 (centres undefined) | -0.324 and -0.724
COC(=O)[C@H](C)NC(=O)CCC1CC(OC(=O)NCCc2ccc(F)cc2)CC2(CCCC(COC(=O)NCCCN3CCCC3=O)O2)O1 (some centres undefined) | 0.95
C[C@@H]1CC[C@@H](C(=O)O)N[C@H]1c1ccc(-c2ccco2)cc1 | -0.547
CCOC(=O)C[C@H]1[C@H](OC(=O)c2ccccc2-c2ccccc2)[C@@H](NC(=O)c2ccccc2)c2cc(OCCCO)ccc2N1C(=O)c1ccc2ccccc2n1 | -0.118 and 1.47
COC(=O)C1=C(C)N(Cc2ccccc2)C2=C3C(=O)N(C)C(=O)[C@@H]3[C@@](O)(C(=O)OC)C(=O)N2[C@@H]1c1ccccc1 | -0.403 and -0.324
CC(C)CON=C1C[C@@H](O)[C@@H](O)[C@@H]2[C@@H]3C(=O)N(c4cccc(Oc5ccccc5)c4)C(=O)[C@@H]3CC[C@H]12 | 0.401
C=C[C@@H](OC)[C@H](O)c1ccc(OCCO)cc1 | -1.29 and -0.831
CC(CO)N1C(=O)[C@@H]2C3C(=O)OCCC=C[C@H]3OC23C=CCN(c2ccc(Cl)cc2)C(=O)[C@@H]13 (some centres undefined) | 0.136 and 0.0733
C=CCN(CCCCC)C(=O)C1N(CCOCCO)C(=O)C2C(C(=O)O)C3C=CC21O3 (centres undefined) | -0.368 and -0.355
C=CCN(C(=O)C1N(CCCCCCO)C(=O)C2C(C(=O)O)C3C=CC21O3)C(C)(C)C (centres undefined) | -0.332 and -0.397
COC(=O)C1=C(C)N(Cc2ccccc2)C2=C(C(C)=O)C[C@@](O)(C(=O)OC)C(=O)N2[C@@H]1c1ccccc1 | -1 and -0.501
C=CCN(C(=O)C(c1cccs1)N(CCOCCO)C(=O)/C=C\C(=O)O)C(C)(C)C (centres undefined) | -1.36 and -0.361
COC(=O)C1=C(C)N(Cc2ccccc2)[C@]23O[C@](C(=O)OC)(C(=O)N2[C@@H]1c1ccccc1)[C@@H](C(=O)OC)[C@H]3C(=O)OC | -0.602 and 0.395
C=C[C@H](C)[C@@H](O)c1ccc(OCCO)cc1 | -0.827 and -0.366
C=CCN(CCCC)C(=O)C1N(c2c(Cl)cccc2CO)C(=O)C2C(C(=O)O)C3C=CC21O3 (centres undefined) | -0.623 and -0.783
CCCNC(=O)OC[C@H]1O[C@H](CCON=C(C)CCN2CCc3nc(-c4ccccc4)c(-c4ccccc4)cc3C2)C=C[C@@H]1Oc1ccc(OC)cc1 | -0.0233
COC(=O)c1c2oc(c1C(=O)OC)C(=O)N[C@@H](Cc1ccccc1)Cn1cc(nn1)C1(CCCCC1)NC(=O)N[C@H](CO)CC2 | 0.0754 and -0.157
C=CCN(Cc1ccccc1)C(=O)C(c1cccs1)N(C(=O)/C=C\C(=O)O)c1ccc(CCO)cc1 (centres undefined) | -0.729 and -1
